Lassa entry inh = Lassa virus entry inhibition | Lassa virus pseudotype entry inhibition, cell reporter | Potency, µM (series often up to 37.9 µM), hits mostly inhibitors | actives 1.2% (n = 300,000) | AID 540256; calls by dose curve; tested in HEK293 cells; note: nearly all actives have a fitted effect of over 50% in size
Shiga toxin inh = Shiga toxin inhibition; AID 2315; inhibition, % at 38.7 µM; actives 9.2% (n = 290,000); Vero cells, Shiga toxin protein synthesis inhibition reporter; in the data active = inhibition mostly above about 28%, no sharp cut-off; inactive = mostly below about 43%
Marburg entry inh = Marburg virus entry inhibition | Marburg virus pseudotyped entry inhibition, cell reporter | Potency, µM (titrated, usually from 37.8 µM), usual class: inhibitors | actives 1.8% (n = 300,000); calls by dose curve; tested in HEK293 cells
CHX counter = counter-screen for Shiga toxin inhibitors: cycloheximide protein synthesis inhibition | actives 12% (n = 300,000) | cell reporter, cycloheximide protein synthesis inhibition counterscreen | AID 2314 | max response, %; in the data active = max response mostly above about 13%, no sharp cut-off; inactive = mostly below about 14%; note: read at 38.3 µM for the half of the compounds with a filed dose
A number is an active result; - = inactive; ? = inconclusive; . = no result shown; ! = a repeat was not active. In the library only some 12% were active in any assay of this set; here they are far more common.

SMILES	Lassa entry inh	Shiga toxin inh	Marburg entry inh	CHX counter
COC(=O)[C@H](CC(C)C)NC(=O)c1ccc(NC[C@@H](N)CS)cc1-c1cccc2ccccc12	.	-	.	-
CCC(=O)c1ccc(-c2ccccc2)cc1	-	-	?	29.2
N#Cc1c(-c2ccccc2)cc(-c2ccccc2)nc1SCC(O)CS(=O)(=O)Cc1ccccc1 (centres undefined)	-	.	.	.
COc1ccc(Nc2ccnc(Nc3ccc(OC)cc3)n2)cc1	?	72.0	?	36.5
CCc1cccc(NC(=S)N(CCOC)C(C)c2ccco2)c1 (centres undefined)	.	-	.	-
CNCc1nc2ccccc2[nH]1	-	-	-	-
O=C(Nc1cccnc1)c1cc(-c2ccc(Cl)cc2Cl)on1	-	63	?	28
Cc1ccccc1Nc1nc(N)nc(COC(=O)CC2CC3CCC2C3)n1 (centres undefined)	?	-	14µM	-
CCN(CC)Cc1cc(CCNC(=O)c2ccc(Cl)cc2)ccc1O	-	-	?	17.4
c1ccc(Sc2cnc3ccccc3n2)cc1	?	107.7	-	63.7
Cc1cc(NC(=O)CSc2nc3cc4c(cc3c(=O)n2CCc2ccccc2)OCO4)no1	-	-	-	9.4
CN(CCC1CCCCO1)C(=O)c1cc(COc2ccc(F)cc2F)on1 (centres undefined)	?	-	?	21
CN(C)c1ccc(C=C(c2nnnn2-c2ccccc2)c2nnnn2-c2ccccc2)cc1	?	-	?	-
COc1ccccc1NC(=O)CSc1nnc(-c2ccccc2)o1	.	-	.	-
Cn1c(=O)c2ncn(C)c2n(C)c1=O	-	.	-	.
O=C(C[n+]1cc(-c2ccc(F)cc2)n2c1CCC2)N1c2ccccc2Sc2ccccc21	-	54	-	44
Cc1cn(CCC(=O)Nc2ccc(N3CCOCC3)cc2)c2ccccc12	.	61	.	66
Cc1cnc2c(c1SCC(=O)NCc1ccc(F)cc1)c(=O)n(C)c(=O)n2C	-	.	.	.
COc1ccc(-c2cc(=O)oc3cc(OCC(=O)Nc4ccccn4)ccc23)cc1	.	25.7	.	26.3
CCc1cc(=O)oc2c(C)c(OCC(=O)NCCCN3CCCC3=O)ccc12	.	-	.	-
CC1=CN2C(=N)/C(=C/c3cn(CCCOc4ccccc4C)c4ccccc34)C(=O)N=C2S1	?	24	?	67
Cc1cc(NC(=O)CCSc2ccccc2)ccc1Br	-	-	?	87
Cc1cccc(NC(=O)c2ccc(NC(=O)c3ccccc3Br)cc2)c1	.	-	.	19.7
Cc1ccc(-c2nnn(CC(=O)N3CCCCC3)n2)cc1	-	.	-	18.6
CCOc1ccc2nc(NC(=O)C3CCCN(S(=O)(=O)c4c(C)noc4C)C3)sc2c1 (centres undefined)	.	28.1	.	25.4
SMILES	Lassa entry inh	Shiga toxin inh	Marburg entry inh	CHX counter
COc1ccc(N2CCN(c3ccc(C(=O)O)cc3[N+](=O)[O-])CC2)cc1	?	-	-	12
COc1ccc(OCc2ccc(C(=O)O)cc2)cc1	-	-	?	17.7
c1ccc(-c2nnc(CN3CCCCC3)o2)cc1	.	75.1	.	40.9
N#Cc1c(NC(=O)c2ccccc2Cl)n(Cc2ccccc2)c2nc3ccccc3nc12	?	-	-	-
COc1ccc(-c2nc(SC)n(C(=O)c3ccco3)n2)cc1	-	59.4	-	32.7
COc1ccc2nc(-c3ccccc3)[nH]c2c1	?	73	?	57
COc1ccc(C(=O)COC(=O)Cc2c[nH]c3ccccc23)c(OC)c1	-	.	-	.
COc1ccc(-c2nc3ccc(C)cn3c2NCc2ccc3c(c2)OCO3)cc1	.	125	.	55
CN1CCN(c2ccc(NC(=O)CSc3nnnn3-c3ccccc3Cl)cc2)CC1	.	-	.	-
O=C(NCCc1nc2ccccc2n1Cc1ccc(F)cc1)c1ccco1	-	.	-	.
COc1cccc(C(=O)Nc2nnc(SCC(=O)NC3CCCC3)s2)c1	?	-	?	-
COc1ccc(OC)c(C(=O)/C=C/c2cccnc2)c1	?	-	?	-
O=C(Cn1c(=O)oc2ccccc21)NCc1cccc(Cl)c1	.	.	-	.
CCOc1nc(C)ccc1-c1noc(-c2ccccc2OC)n1	-	-	-	24
COc1ccc(C2c3ccc4ccccc4c3Oc3ncn(CCCO)c(=N)c32)cc1 (centres undefined)	11.2µM	-	?	-
O=C(COC(=O)c1ccccc1F)Nc1cccnc1Cl	-	-	-	-
COc1ccc(NC(=O)Nc2cc(C)cc(C)c2)cn1	-	-	-	-
Cc1ccc(CNC(=O)CS(=O)(=O)c2ccccc2)cc1	.	-	.	26
CCCn1nnc(NC(=O)c2ccc3ccccc3c2)n1	-	143	-	44
NC(=O)c1ncn([C@@H]2O[C@H](CO)[C@@H](O)[C@H]2O)c1O	-	-	?	-
O=C(O)CSc1ccc2nnc(-c3cccnc3)n2n1	.	-	.	-
CCCN1CCN(CCCNC(=O)c2ccc3nc(N4CCC(C)CC4)sc3c2)CC1	.	46.8	.	33.3
CC(=O)Nc1ccccc1C(=O)C(=O)Nc1cccc(C(=O)N2CCC3(CC2)OCCO3)c1	.	-	-	-
O=c1[nH]c(SCc2ccccc2F)nc2ccccc12	-	-	-	-
O=C(CSCCO)Nc1ccc(C23CC4CC(CC(C4)C2)C3)cc1	?	52.8	-	24.4
SMILES	Lassa entry inh	Shiga toxin inh	Marburg entry inh	CHX counter
NCCCS(=O)(=O)O	?	-	8.2µM!	-
CCOC(=O)c1ccc(NC(=O)CN(Cc2ccc(Cl)cc2)S(C)(=O)=O)cc1	-	-	-	-
O=C(COc1cccc(NC(=O)c2ccccc2)c1)c1ccccc1	-	-	?	-
CN(C)c1cccc(C(=O)NNC(=S)NC2CCCC2)c1	.	-	.	18
O=C(Cc1ccccc1F)Nc1ccc(SC(F)F)cc1	?	57	?	91
CC(=O)Nc1ccc(OCC(O)CN2C(C)CCCC2C)cc1 (centres undefined)	-	-	-	20
O=C(/C=C(\O)c1ccccc1)C(=O)NNC(=O)c1ccccc1[N+](=O)[O-]	-	71.4	-	16.7
COc1cc(C(CC2=CCCCC2)NC(=O)C(F)(F)F)cc(OC)c1OC (centres undefined)	.	.	-	.
COc1ccc(C(=O)/C=C/c2ccccc2)c(O)c1	.	53.6	.	69.7
CCN(CC)S(=O)(=O)c1ccc(C(=O)Nc2cc(C)on2)cc1	?	-	-	-
Cc1cc(N2CCCCC2)n2ncc(-c3ccc(Cl)cc3)c2n1	?	-	?	29.0
O=C(/C=C/c1ccc(F)cc1)Nc1nc2n(n1)C(c1ccc(Cl)cc1)C=C(c1ccccc1)N2 (centres undefined)	-	.	?	.
CCN(CC)C(=O)C1CCCN(C(=O)c2oc3ccc(C)cc3c2C)C1 (centres undefined)	?	-	-	-
O=C(Nc1ccc(Cl)cc1)N1CCC(c2nc(-c3ccc(F)cc3)no2)CC1	-	53.1	-	34.7
CCOC(CNC(=O)c1ccc2nc(N3CCC(C)CC3)sc2c1)OCC	-	-	?	24.7
COc1ccc([C@H]2C[C@@H](n3cc(-c4ccc(F)cc4)nn3)[C@H](O)CN2CC2CCCCC2)cc1	-	.	.	.
COc1ccc(/C=C2\SC(=O)N(CCNC(=O)Cn3cnnn3)C2=O)cc1	?	157	?	32
Cc1ccc(C)c(NC(=O)c2cnccn2)c1	-	.	?	-
Cc1c(C(=O)OCC(=O)N2CC(C)CC(C)C2)oc2ccccc12 (centres undefined)	-	.	?	.
O=C(Nc1ccc(F)cc1)C(=O)c1c(O)[nH]c2ccc([N+](=O)[O-])cc12	.	-	.	19
COc1ccc2c(C(=O)CCl)c[nH]c2c1	.	-	.	-
CCCCc1ccc(NC(=O)OC)cc1	?	46	-	-

From PubChem
